Compound activity from PubChem BioAssay.
Sampled rows, rich in hits. Any-hit rate of the full collection: about 3.6%.
Pf apPOL inh = Pf-apPOL DNA polymerase inhibition | AID 1794808 | 210,000 tested, 0.25% active | Recombinant Pf-apPOL, molecular beacon fluorescence, 1.5 h | inhibition, % at 10 µM
mHTT CaM bind = mHTT-calmodulin interaction abrogation. P42858. AlphaScreen His-mHTT/GST-CaM binding, luminescence. 190,000 tested, 3.6% active. inhibition, % at 15 µM. AID 1671202
A number is an active result; - = inactive; . = not tested or not shown; + = active, no number. No stated cut-off is given here; in the data, active means inhibition above about 50%; inactive means the rest.

SMILES | Pf apPOL inh | mHTT CaM bind
Brc1ccc(CNc2ccc3c(c2)ncn3-c2ccccc2)cc1 | - | 95.0
N#CC1=C(S)NC2=C(C(=O)CCC2)C1Cc1ccccc1 (stereo not given) | - | 59.0
COc1ccc(NC2=CC(=NS(=O)(=O)c3ccc(C)cc3)c3ccccc3C2=O)cc1 | - | -
COc1nccnc1N1CCC(NC(=O)c2ccsc2)C1 (stereo not given) | - | -
CCc1ccc(C2(O)CC(C(F)(F)F)=NN2C(=O)c2ccc([N+](=O)[O-])cc2)cc1 (stereo not given) | - | 81
CN1CCN(C(=O)c2ccc(N3CCNC(c4ccccc4)C3)nc2)CC1 (stereo not given) | - | -
CC(C)CCNC(=O)c1cn(C2CCCC2)c(=O)c2c1c1ccccc1n2C | - | -
O=C1S/C(=C\c2ccc(O)cc2)C(=O)N1c1ccc(O)cc1 | - | 55.0
CCN1C(=O)c2cccc3c(NC(=O)COc4ccc(Cl)cc4)ccc1c23 | - | 52
O=C(O)CCc1nc2ccccc2n(Cc2cccc(Cl)c2)c1=O | - | -
Cc1ccc(-c2ccccc2N)o1 | - | -
CC(=O)NC(=O)c1cc2cc([N+](=O)[O-])ccc2oc1=Nc1ccc(Cl)cc1Cl | - | -
CCCC1CCc2c(sc(NC(=O)c3ccncc3)c2C(N)=O)C1 (stereo not given) | 66 | -
Oc1c(Br)cc(Br)cc1C=Nc1ccc(F)cc1 | . | -
Cn1nnnc1SCC(=O)Nc1ccc2nc(SCc3ccccc3F)sc2c1 | - | -
CC(C)c1ccc(N2C=C(C#N)S(=O)(=O)c3ccccc32)cc1 | - | -
O=C(CSc1nnc(-c2ccc3c(c2)OCCO3)o1)N1CCN(c2ccccc2)CC1 | - | -
Cc1nc2c(C(=O)N3CCCCC3)cnn2c(C)c1Cc1ccccc1Br | - | -
CCOC(=O)c1ccc(NC(=O)CN2CCN(c3ccc(OC)cc3)C2=O)cc1 | - | -
CN(C)c1ccc(CNc2ccc3c(c2)ncn3C)cc1 | - | -
O=C1CCCC2=C1C(c1ccc3c(c1)OCO3)n1nc(-c3cccc(Cl)c3)nc1N2 (stereo not given) | - | -
COc1cc2c(cc1OC)C(COc1ccc(F)cc1)N(C(=O)C1CC1)CC2 (stereo not given) | - | -
COc1ccc(Nc2nc(C(=O)Nc3ccc4c(c3)OCCO4)cs2)c(OC)c1 | - | 53
CC1(C)C(C=C(Cl)Cl)C1C(=O)Nc1sc2c(c1C(N)=O)CCCC2 (stereo not given) | - | 100
O=[N+]([O-])c1ccc(OCCOc2cccc3cccnc23)cc1 | - | -
SMILES | Pf apPOL inh | mHTT CaM bind
CNS(=O)(=O)c1cccnc1Nc1ccccc1 | - | -
CCc1ccc(-c2csc(Nc3cccc(OC)c3)n2)cc1 | - | 67
CN(C)c1cccc(C(=O)Nc2ccc3c(N4CCCC4)ncnc3c2)c1 | - | 58.0
Cc1c(C(=O)NNC(=O)c2nn(C)cc2Br)nnn1-c1nonc1N | . | -
CCn1c(=O)c2c(ncn2C(C)c2ccccc2)n(-c2ccc(C)cc2)c1=O (stereo not given) | - | -
Cc1ccc(C2CC(C(F)(F)F)n3ncc(C(=O)Nc4ccc(Cl)cc4)c3N2)cc1 (stereo not given) | - | -
Clc1cc2c(cc1/C=N/Nc1nc3ccccc3[nH]1)OCO2 | . | +
Cn1nnc2c(N3CCN(C(=O)c4c(F)cccc4Cl)CC3)ncnc21 | - | -
CCSc1nnc(NC(=O)Cc2csc(Nc3cccc(C(F)(F)F)c3)n2)s1 | - | -
Cc1ccc(S(=O)(=O)N=C2C=CC(=O)c3ccccc32)c(C)c1 | - | 86.0
O=C(Nc1nc(-c2ccco2)cs1)c1csc(-c2cnccn2)n1 | 75.5 | -
CCN(CC)c1nc(=O)c2cc(NC(C)=O)ccc2s1 | - | -
CCCOc1ccc(C(=O)Nc2nnc(C3CC(=O)N(c4ccc(OCC)cc4)C3)o2)cc1 (stereo not given) | - | -
COc1cccc(NC(=O)C23CCC(C)(C(=O)C2)C3(C)C)c1 (stereo not given) | - | -
O=C1CC(NCCCN2CCOCC2)C(=O)N1c1ccc(N=Nc2ccccc2)cc1 (stereo not given) | - | -
CC(=O)Nc1nc(-c2ccc(C)cc2)c(-c2ccccc2)s1 | - | -
O=C(Nc1cc(F)ccc1F)N1CCn2cccc2C1Cc1ccccc1 (stereo not given) | - | -
COc1ccc(-c2cc(C(F)(F)F)nc(SC3CC(O)C4OCC3O4)n2)cc1 (stereo not given) | - | -
COc1ccc(N2C(=O)/C(=C/c3ccc([N+](=O)[O-])cc3)N=C2c2cccc(C)c2)cc1 | - | -
O=S(=O)(Nc1ccccc1Cl)c1ccc2nc(-c3ccccc3)[nH]c2c1 | - | -
CNC(=O)N1CCCC(c2cccc(C(=O)N3CCN(c4ccc(Cl)cc4)CC3)c2)C1 (stereo not given) | - | -
CCS(=O)(=O)c1ccc(-c2nnc(NC(=O)C3CCCN(S(C)(=O)=O)C3)o2)cc1 (stereo not given) | - | -
Cc1ccc(/C=C/C23NC(=O)CCN2c2ccccc2C3(C)C)cc1 (stereo not given) | - | 55.0
CCN(C(=O)c1ccccc1[N+](=O)[O-])c1ccccc1C | - | -
O=C(Cc1cccc(F)c1)N1CCCC(COc2ccc(C(=O)N3CCCCC3)cc2)C1 (stereo not given) | - | -
COc1cccc(CNC(=O)c2nc(-c3ccc(C)cc3)n3c2CCCCC3)c1 | - | 74.4
